High-throughput results deposited in PubChem by Sanford-Burnham Center for Chemical Genomics.
This is a sample that favours compounds with a hit; in the whole collection about 4% have one here.
NALP1 yeast inh – NALP1 inflammasome inhibitors in reconstituted yeast, colorimetric, S. cerevisiae, triplicate retest; S. cerevisiae NALP1/ASC/caspase-1 growth, X-gal OD620, 72 h; inhibition, % at 10 µM; actives 0.61% (n = 280,000); AID 2071, 2009; in the data active = inhibition mostly above about 24%, no sharp cut-off; inactive = mostly below about 32%
tim23-1 inh – growth inhibitors of tim23-1 mutant yeast, primary screen, luminescence, uHTS. S. cerevisiae tim23-1 growth, BacTiter-Glo luminescence, 24 h. inhibition, % at 20 µM. actives 1.3% (n = 330,000). AID 463212, 2010;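 active = growth inhibition of the mutant yeast at or above 50%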;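 also: temperature-sensitive mutant grown at 25 °C; plate controls were DMSO-treated mutant yeast for no effect and medium wells lacking yeast for full effect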
TIM10 inh – growth inhibitors of isogenic TIM10 control yeast, primary screen, counter-screen for tim10-1 yeast inhibitor project, luminescence, uHTS; S. cerevisiae TIM10 strain growth, BacTiter-Glo luminescence, 24 h; inhibition, % at 10 µM; actives 1.4% (n = 330,000); AID 463195, 2010;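 active = inhibition of 40% or more at the single tested concentration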;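 also: wild-type TIM10 isogenic control strain grown at permissive 25 °C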
NALP3 yeast inh – NALP3 inflammasome inhibitors in reconstituted yeast, primary screen, luminescence, uHTS; actives 0.39% (n = 330,000); inhibition, % at 10 µM; Yeast reconstituted NLRP3/ASC/caspase-1, beta-gal luminescence, 24 h;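 active = inhibition of 50% or more; inactive = inhibition below 50%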;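 also: plate controls were induced DMSO wells for no effect and uninduced yeast grown without galactose for full effect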
tim10-1 inh – growth inhibitors of tim10-1 mutant yeast, primary screen, luminescence, uHTS; S. cerevisiae tim10-1 ts strain growth, BacTiter-Glo, 24 h; AID 463190, 2010; inhibition, % at 20 µM; actives 2.2% (n = 330,000);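 active = inhibition of at least 40%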;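 also: mutant grown at 25 °C; 0% = DMSO wells with yeast and 100% = wells holding no yeast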
TIM10 conf – growth inhibitors of wild-type TIM10 yeast, confirmation, counter-screen for tim10-1 synthetic lethality project, single concentration, luminescence, S. cerevisiae. shares compounds with TIM10 inh. S. cerevisiae tim10 strain growth, BacTiter-Glo luminescence, 24 h. inhibition, % at 10 µM. actives 63% (n = 4,600). AID 463215, 2010;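 active = inhibition of yeast growth at or above a set limit in either of two replicates at 10 µM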;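 also: this counterscreen used the strain with wild-type TIM10; 0% = yeast with DMSO and 100% = medium wells lacking yeast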
Numbers without * were called inactive.

Screening OC(COC(c1ccc(F)cc1)c1ccc(F)cc1)CN1CCCC(C(F)(F)F)C1 (stereo not drawn) returned NALP1 yeast inh -5, tim23-1 inh 17, TIM10 inh 8, NALP3 yeast inh 20 and tim10-1 inh 23.
`Cn1c(CSc2nc3ccccc3s2)n[nH]c1=S` gave NALP1 yeast inh 26, tim23-1 inh 17, TIM10 inh 23, NALP3 yeast inh 12 and tim10-1 inh 35.
For Cc1c(C)c2ccc(OC(C)C(=O)N3C[C@H]4C[C@@H](C3)c3cccc(=O)n3C4)c(C)c2oc1=O (stereo partly drawn) the results were NALP1 yeast inh -6, tim23-1 inh -4, TIM10 inh 59*, NALP3 yeast inh 16, tim10-1 inh -13 and TIM10 conf -7.
Cc1cc(C)nc(SCC(=O)Nc2sc3c(c2C#N)CCC(C)C3)n1 (stereo not drawn) was read as tim23-1 inh -18, TIM10 inh -17, NALP3 yeast inh 7 and tim10-1 inh -2.
For Cc1cc(C)cc(N=Cc2[nH]c3ccc(Br)c(Cl)c3c2O)c1 the results were NALP1 yeast inh 26.
`CC(C)(C)c1nc(SCC(=O)NC2CCCC2)c2ccccc2n1` gave NALP1 yeast inh 15, tim23-1 inh 20, TIM10 inh -5, NALP3 yeast inh 9 and tim10-1 inh 0.
Screening CCCCCC(=O)Nc1ccc(-c2csc(N)n2)cc1 returned NALP1 yeast inh 14, tim23-1 inh 7, TIM10 inh 43*, NALP3 yeast inh 7, tim10-1 inh -5 and TIM10 conf 12.
`O=C(/C=C/c1ccccc1[N+](=O)[O-])NCc1cccnc1` gave NALP1 yeast inh 6, tim23-1 inh 9, TIM10 inh -1, NALP3 yeast inh 12 and tim10-1 inh 4.
`N#Cc1nc(-c2ccco2)oc1NCCc1ccccc1` gave NALP1 yeast inh 3, tim23-1 inh -16, TIM10 inh 65*, NALP3 yeast inh 46, tim10-1 inh 17 and TIM10 conf 57*.
Cc1cccc(OCCCCc2c(C)n[nH]c2C)c1 was read as NALP1 yeast inh 16, tim23-1 inh 38, TIM10 inh 40*, NALP3 yeast inh 6, tim10-1 inh 24 and TIM10 conf 39*.
Cc1nn(Cc2ccc(Cl)cc2)c(=O)n1N(C)c1ncc(C(F)(F)F)cc1Cl was read as NALP1 yeast inh 0, tim23-1 inh 5, TIM10 inh 55*, NALP3 yeast inh 13, tim10-1 inh 40 and TIM10 conf -1.
Screening Cc1cc(N(CCO)CCO)ccc1C(c1ccc(N(CCO)CCO)cc1C)c1ccccc1Cl returned NALP1 yeast inh 14, tim23-1 inh 13, TIM10 inh 12, NALP3 yeast inh -2 and tim10-1 inh 16.
Screening COc1cccc(/C=N/n2c(CO)nc3ccccc32)c1OC returned NALP1 yeast inh 10, tim23-1 inh 13, TIM10 inh 1, NALP3 yeast inh 5 and tim10-1 inh 34.
Screening c1ccc(-c2nc3cnccn3c2Nc2ccc3c(c2)OCCO3)cc1 returned NALP1 yeast inh 10, tim23-1 inh 35, TIM10 inh 44*, NALP3 yeast inh 4, tim10-1 inh 34 and TIM10 conf 12.
For O=C(CSCc1c(F)cccc1Cl)NNC(=S)NC1CCCCC1 the results were NALP1 yeast inh 8, tim23-1 inh 21, TIM10 inh 20, NALP3 yeast inh 15 and tim10-1 inh 33.
`COc1ccc(NC(=S)NCCC(c2ccccc2)c2ccccc2)c(OC)c1` gave tim23-1 inh 13, TIM10 inh 45*, NALP3 yeast inh 7, tim10-1 inh 23 and TIM10 conf 31*.
CN(CC(=O)Nc1ccc(SC(F)F)cc1)C1CCCCC1 was read as NALP1 yeast inh 10, tim23-1 inh 2, TIM10 inh -6, NALP3 yeast inh 18 and tim10-1 inh -11.
`CCN(CC(=O)Nc1ccc(NC(C)=O)cc1)C(=O)c1ccccc1SCC(=O)N1CCCC1` gave tim23-1 inh 0, TIM10 inh -2, NALP3 yeast inh 12 and tim10-1 inh 2.
For Nc1nccnc1C(=O)OCC(=O)C12CC3CC(CC(C3)C1)C2 the results were tim23-1 inh 4, TIM10 inh 2, NALP3 yeast inh 5 and tim10-1 inh -4.
`O=Cc1[nH]c2ccccc2c1N(C(=O)CCl)c1ccc([N+](=O)[O-])cc1` gave NALP1 yeast inh 13, tim23-1 inh 50, TIM10 inh 41*, NALP3 yeast inh 13, tim10-1 inh 26 and TIM10 conf 30.
`C[C@]12C(=O)N(c3ccccc3)C(=O)N1[C@H]1c3ccccc3OC[C@@H]1[C@H]2c1ccccc1` gave tim23-1 inh 46, TIM10 inh 42*, NALP3 yeast inh 13, tim10-1 inh 28 and TIM10 conf 47*.
`Cc1ccc(NC(=S)NNC(=S)Nc2cccc(C(F)(F)F)c2)cc1` gave tim23-1 inh 39, TIM10 inh 53*, NALP3 yeast inh 19, tim10-1 inh 29 and TIM10 conf 48*.
Screening CCN1C/C(=C/c2ccc(OC)c(O)c2)C(=O)/C(=C/c2ccc(OC)c(O)c2)C1 returned NALP1 yeast inh 13, tim23-1 inh 40, TIM10 inh 50*, NALP3 yeast inh 38, tim10-1 inh 27 and TIM10 conf 45*.
`CC(C)(C)CC(C)(C)NC(=O)Nc1cccc([N+](=O)[O-])c1` gave NALP1 yeast inh 1, tim23-1 inh 50, TIM10 inh 46*, NALP3 yeast inh 3, tim10-1 inh 39 and TIM10 conf 45*.
`CCN(CC(=O)NCc1cccs1)C(=O)C(c1ccccc1)c1ccccc1` gave NALP1 yeast inh 19, tim23-1 inh 14, TIM10 inh 18, NALP3 yeast inh 28 and tim10-1 inh 17.
Cc1ccccc1-c1nc(CS(=O)CC(=O)NC2CCCCC2)c(C)o1 (stereo not drawn) was read as NALP1 yeast inh 24, tim23-1 inh 8, TIM10 inh 8, NALP3 yeast inh 1 and tim10-1 inh 20.
COc1ccc(N2CCN(C(=O)CSc3ncnc4scc(-c5ccc(C)cc5)c34)CC2)cc1 was read as tim23-1 inh 23, TIM10 inh 43*, NALP3 yeast inh 11, tim10-1 inh 20 and TIM10 conf 10.
For Cc1oc2c(C)c(O)ccc2c(=O)c1-c1cnn(-c2ccccc2)c1 the results were NALP1 yeast inh -2, tim23-1 inh 1, TIM10 inh 8, NALP3 yeast inh 6 and tim10-1 inh -6.
COc1ccc(CCNc2oc(COc3ccc(F)cc3)nc2C#N)cc1 was read as NALP1 yeast inh -3, tim23-1 inh 35, TIM10 inh 43*, NALP3 yeast inh 23, tim10-1 inh 26 and TIM10 conf 36*.
